“And” between values parts separate entries of the source, which are not always exact repeats. Equal values may be shown once. Inconclusive results are not listed. The source made the active and inactive calls. Unless noted, calls come from the whole dose curve; as a rule, active = well fitted curve in the direction sought with a large enough effect; inconclusive = small, poorly fitted or top-dose-only effect, or another doubt; inactive = no such curve, though single readings can be large; an effect the other way counts as inactive or inconclusive.
What was measured:
[1] = Primary qHTS for small molecule stabilizers of the endoplasmic reticulum resident proteome: Secreted ER Calcium Modulated Protein (SERCaMP) assay (AID 1508630)
Method in brief: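 GLuc-SERCaMP-expressing SH-SY5Y cells, pretreated 16 h with compound, are challenged with thapsigargin to empty ER calcium stores; after 4 h, coelenterazine is added directly to the medium and luminescence is imaged.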

[2] = target: Cytochrome P450 2D6 (Homo sapiens) (UniProt P10635); test: Cytochrome P450 family 2 subfamily D member 6 (CYP2D6) small molecule antagonists: luciferase biochemical (cell-free) qHTS assay (AID 1645840; active = well fitted curve in the direction sought with a large enough effect in the repeat runs; an effect the other way counts as inactive or inconclusive; note: nearly all actives have a fitted effect of over 55% in size; note: potency is the fitted concentration of half-maximal effect)
Chain of Cytochrome P450 2D6 (Homo sapiens) (P10635 whole entry, looked up): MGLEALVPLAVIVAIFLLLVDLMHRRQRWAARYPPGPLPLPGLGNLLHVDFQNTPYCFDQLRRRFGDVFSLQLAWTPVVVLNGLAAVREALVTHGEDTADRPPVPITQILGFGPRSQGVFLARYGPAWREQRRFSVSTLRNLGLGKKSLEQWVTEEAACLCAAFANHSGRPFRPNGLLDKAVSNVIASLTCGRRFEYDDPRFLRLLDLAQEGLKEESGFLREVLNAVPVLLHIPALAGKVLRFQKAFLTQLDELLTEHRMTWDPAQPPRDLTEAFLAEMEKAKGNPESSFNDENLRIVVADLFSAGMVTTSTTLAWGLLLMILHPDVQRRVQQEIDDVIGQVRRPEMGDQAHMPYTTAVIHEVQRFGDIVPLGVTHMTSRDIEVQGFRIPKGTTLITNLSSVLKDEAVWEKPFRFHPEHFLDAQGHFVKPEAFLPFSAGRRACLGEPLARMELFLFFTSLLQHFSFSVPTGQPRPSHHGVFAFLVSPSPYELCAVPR
Method in brief: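 P450-Glo luminescent screen: recombinant CYP2D6 enzyme–proluciferin substrate mix preincubated with compound 10 min at room temperature, then NADPH regeneration added for 1 h at room temperature. Detection reagent added for 20 min; luciferin light read as relative luminescence units.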

[3] = target: Cytochrome P450 2C9 (Homo sapiens) (UniProt P11712); test: Cytochrome P450 family 2 subfamily C member 9 (CYP2C9) small molecule antagonists: luciferase biochemical (cell-free) qHTS assay (AID 1645842; active = well fitted curve in the direction sought with a large enough effect in the repeat runs; an effect the other way counts as inactive or inconclusive; note: nearly all actives have a fitted effect of over 55% in size; note: potency is the fitted concentration of half-maximal effect)
Chain of Cytochrome P450 2C9 (Homo sapiens) (P11712 whole entry, looked up): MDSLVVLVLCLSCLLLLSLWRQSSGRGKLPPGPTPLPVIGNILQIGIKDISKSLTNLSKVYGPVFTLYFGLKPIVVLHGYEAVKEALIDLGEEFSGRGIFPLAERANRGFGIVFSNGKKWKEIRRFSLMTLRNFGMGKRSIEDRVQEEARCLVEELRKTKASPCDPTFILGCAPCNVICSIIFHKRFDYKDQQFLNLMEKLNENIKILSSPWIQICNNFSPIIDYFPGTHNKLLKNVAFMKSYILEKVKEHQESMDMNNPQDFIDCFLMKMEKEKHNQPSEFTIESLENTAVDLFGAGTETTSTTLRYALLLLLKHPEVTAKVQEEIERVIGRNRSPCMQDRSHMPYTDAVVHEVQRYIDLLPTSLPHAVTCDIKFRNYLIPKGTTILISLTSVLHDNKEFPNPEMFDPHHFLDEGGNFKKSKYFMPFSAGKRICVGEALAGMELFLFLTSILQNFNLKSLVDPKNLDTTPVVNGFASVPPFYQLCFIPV
Method in brief: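 Luminescence, after 20 min with luciferin detection reagent, reflected CYP2C9 turnover during a 1 h NADPH-driven reaction at 37C. Enzyme-substrate mix contained 0.4% bovine serum albumin and was preincubated with compound 10 min at room temperature.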

[4] = Primary qHTS for inhibitors of nuclear receptor binding SET domain protein 2 (NSD2) in an isogenic RCH-ACV NSD2 p.E1099K mutant (9B) (AID 1645876); note: nearly all actives have a fitted effect of over 70% in size; note: potency is the fitted concentration of half-maximal effect
[5] = Primary qHTS for inhibitors of nuclear receptor binding SET domain protein 2 (NSD2) in an RCH-ACV wild type WT cells (2C) (AID 1645877); note: nearly all actives have a fitted effect of over 70% in size; note: potency is the fitted concentration of half-maximal effect
[6] = target: Catechol O-methyltransferase (Homo sapiens) (UniProt P21964); test: Confirmatory Screen for Target Class Profiling of Small Molecule Inhibitors of Methyltransferases (AID 1745852); settings: MTase-Glo luminescence, SAH detection, recombinant enzyme; measured here: COMT max response; stronger effect = lower value
Chain of Catechol O-methyltransferase (Homo sapiens) (P21964 whole entry, looked up): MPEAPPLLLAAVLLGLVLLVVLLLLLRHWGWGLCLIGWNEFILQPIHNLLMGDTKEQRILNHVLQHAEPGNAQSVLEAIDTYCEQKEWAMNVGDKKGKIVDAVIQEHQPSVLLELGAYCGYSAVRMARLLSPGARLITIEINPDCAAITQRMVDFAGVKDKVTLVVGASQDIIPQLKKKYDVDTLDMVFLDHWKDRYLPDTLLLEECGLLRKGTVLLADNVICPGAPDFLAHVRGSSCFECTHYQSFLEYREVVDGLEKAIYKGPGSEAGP

[7] = target: Guanidinoacetate N-methyltransferase (Homo sapiens) (UniProt Q14353); test: as above; settings: MTase-Glo luminescence, SAH detection, recombinant enzyme; activity change, negative = inhibition: at 57.3 µM (top of the series)
[8] = target: Nicotinamide N-methyltransferase (Homo sapiens) (UniProt P40261); test: as above; settings: MTase-Glo luminescence, SAH detection, recombinant enzyme; measured here: NNMT max response; stronger effect = lower value
Chain of Nicotinamide N-methyltransferase (Homo sapiens) (P40261 whole entry, looked up): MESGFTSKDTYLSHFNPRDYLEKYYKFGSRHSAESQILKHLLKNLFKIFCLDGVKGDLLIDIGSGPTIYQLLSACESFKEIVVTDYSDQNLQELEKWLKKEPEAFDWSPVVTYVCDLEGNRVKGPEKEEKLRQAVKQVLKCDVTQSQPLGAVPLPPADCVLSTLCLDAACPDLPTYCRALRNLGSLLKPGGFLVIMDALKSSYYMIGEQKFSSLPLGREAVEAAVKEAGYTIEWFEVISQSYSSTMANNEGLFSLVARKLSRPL

[9] = target: Phenylethanolamine N-methyltransferase (Homo sapiens) (UniProt P11086); test: as above; settings: MTase-Glo luminescence, SAH detection, recombinant enzyme; measured here: PNMT max response; stronger effect = lower value
Chain of Phenylethanolamine N-methyltransferase (Homo sapiens) (P11086 whole entry, looked up): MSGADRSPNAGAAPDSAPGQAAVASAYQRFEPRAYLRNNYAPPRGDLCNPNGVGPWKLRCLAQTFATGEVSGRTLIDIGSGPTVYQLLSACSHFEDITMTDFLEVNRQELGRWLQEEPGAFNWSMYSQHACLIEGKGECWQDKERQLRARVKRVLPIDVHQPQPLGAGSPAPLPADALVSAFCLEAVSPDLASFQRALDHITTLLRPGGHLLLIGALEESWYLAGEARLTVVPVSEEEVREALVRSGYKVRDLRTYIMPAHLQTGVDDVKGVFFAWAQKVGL

[10] = NCATS anti-infectives library activity on HEK293 viability as a counter-qHTS vs the C. elegans viability qHTS (AID 1745854);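 note: HEK293 cells exposed to compounds for 24 hr before the viability read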
Method in brief: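 Cytotoxicity in human HEK293 cells is measured by ATP-dependent CellTiter-Glo luminescence following a 24 hr incubation with titrated library compounds at 37C. Top final concentration is 41.7 uM.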

Cc1ccccc1-n1c(Cn2nc(-c3cccc(O)c3)c3c(N)ncnc32)nc2cccc(C)c2c1=O
-10.8%: activity [6]
active: Potency [3] 2.13 µM | Potency [4] 0.186 µM | Potency [5] 0.728 µM
inactive: Potency [1] | Potency [2]
0%: activity change, negative = inhibition [7]
-28.8%: activity [8]
1.94%: activity [9]

CN(C)c1nc(Cc2ccc(NC(=O)c3ccc(C(F)(F)F)cc3)cc2)nc(N(C)C)c1CC(=O)O
inactive: Potency [1] | Potency [2] | Potency [3] | Potency [4] | Potency [5]

CCOC(=O)N1c2ccc(C(F)(F)F)cc2[C@@H](N(Cc2cc(C(F)(F)F)cc(C(F)(F)F)c2)C(=O)OC)C[C@H]1CC
inactive: Potency [1] | Potency [2] | Potency [3] | Potency [4] | Potency [5]

O[C@@H](COc1cccc2ncccc12)CN1CCN(C2c3ccccc3[C@@H]3[C@H](c4ccccc42)C3(F)F)CC1 (stereo partly specified)
active: Potency [2] 13.8 µM and 10.7 µM | Potency [3] 10.7 µM | Potency [4] 15 µM | Potency [5] 10.6 µM
inactive: Potency [1]

Cn1c(=O)c(-c2c(Cl)cccc2Cl)cc2cnc(Nc3cccc(C(=O)O)c3)nc21
inactive: Potency [1] | Potency [2] | Potency [3] | Potency [4] | Potency [5]

CCN1C[C@H](C)n2c(c(O)c3c(=O)n(Cc4ccc(F)c(Cl)c4)nc(C(=O)NC)c32)C1=O
inactive: Potency [1] | Potency [2] | Potency [4] | Potency [5] | outcome [10]
active: Potency [3] 8.49 µM

O=S(=O)(O)c1ccc2cc(N=Nc3cc(S(=O)(=O)O)c4cccnc4c3O)ccc2c1
inactive: Potency [1] | Potency [2] | Potency [3] | Potency [4] | Potency [5]

Cc1cn([C@@H]2C[C@@H](O)[C@H](CO)O2)c(=O)[nH]c1=O
inactive: Potency [1] | Potency [2] | Potency [3] | Potency [4] | Potency [5] | outcome [10]

O=c1[nH]nc(OCCCc2ccc(Cl)cc2)c(NCc2cccnc2)c1Br
inactive: Potency [1]
active: Potency [2] 10.7 µM | Potency [3] 1.51 µM | Potency [4] 8.17 µM | Potency [5] 9.16 µM
